Measurements from PubChem BioAssay AID1159580 (chemical genetic matrix, 2015).
The whole screen tested about 5,500 compounds, of which about 2,000 (36%) were called active. Another 18% or so got no clear call; they are omitted. Cut-off read from the data, not from the text of the source: active = normalized growth mostly below about 0.91 (no sharp cut-off); inconclusive = no clear call, values can overlap the other calls; inactive = mostly above about 0.92. The list shows a part of the results.

Test: chemical genetic growth profiling, strain panel (AID 1159580);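 note: tested at 20 µM; growth read once vehicle control cultures reached saturation at 30 °C; 1 = growth at the plate median or of vehicle wells; lower values mean less growth of the strain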
Conditions: S. cerevisiae deletion strains, growth OD
[1] = locus YGR078C, strain PAC10, stronger effect = lower value
[2] = locus YJR075W, strain HOC1, stronger effect = lower value
[3] = locus YMR307W, strain GAS1, stronger effect = lower value
[4] = locus YNL153C, strain GIM3, stronger effect = lower value

Measured: normalized growth

COc1cc2c(cc1OC)[C@@H](c1ccccc1)CN(C)CC2
inactive: locus YAL040C, strain CLN3, stronger effect = lower value 1 | locus YCL061C, strain MRC1 (second series), stronger effect = lower value 1.01 | locus YDR363W, strain ESC2, stronger effect = lower value 1.01 | locus YER002W, strain NOP16, stronger effect = lower value 1 | [1] 1.01 | [2] 1.01 | locus YMR263W, strain SAP30, stronger effect = lower value 1.01 | [3] 1.01 | locus YNL128W, strain TEP1, stronger effect = lower value 1.01 | [4] 1.04 | locus YNL175C, strain NOP13, stronger effect = lower value 1 | locus YNL197C, strain WHI3, stronger effect = lower value 1 | locus YNL224C, strain SQS1, stronger effect = lower value 1 | locus YNL322C, strain KRE1, stronger effect = lower value 1.01 | locus YOR083W, strain WHI5 (second series), stronger effect = lower value 1.02 | locus YPL055C, strain LGE1, stronger effect = lower value 0.995 | locus YPL241C, strain CIN2, stronger effect = lower value 1.01

COc1ccccc1/C=C\C(=O)O
inactive: locus YAL013W, strain DEP1, stronger effect = lower value 1.02 | locus YAL021C, strain ccr4, stronger effect = lower value 1.01 | locus YAL026C, strain drs2, stronger effect = lower value 1.01 | locus YAL030W, strain snc1, stronger effect = lower value 0.988 | locus YBL061C, strain skt5, stronger effect = lower value 1 | locus YBR009C, strain hhf1, stronger effect = lower value 1 | locus YBR021W, strain FUR4, stronger effect = lower value 1.02 | locus YBR023C, strain chs3, stronger effect = lower value 1.01 | locus YBR171W, strain sec66, stronger effect = lower value 0.996 | locus YBR229C, strain ROT2, stronger effect = lower value 1.02 | locus YBR231C, strain swc5, stronger effect = lower value 1.02 | locus YBR279W, strain paf1, stronger effect = lower value 1 | locus YCL011C, strain gbp2, stronger effect = lower value 0.99 | locus YCL016C, strain dcc1, stronger effect = lower value 1.01 | locus YCL029C, strain bik1, stronger effect = lower value 1.02 | locus YCL061C, strain MRC1, stronger effect = lower value 0.993 | locus YCL069W, strain vba3, stronger effect = lower value 0.996 | locus YCR088W, strain abp1, stronger effect = lower value 0.996 | locus YDL005C, strain med2, stronger effect = lower value 1 | locus YDL035C, strain GPR1, stronger effect = lower value 1.08 | locus YDL040C, strain nat1, stronger effect = lower value 0.994 | locus YDL074C, strain BRE1, stronger effect = lower value 1.19 | locus YDL101C, strain DUN1, stronger effect = lower value 1.01 | locus YDL185W, strain tfp1, stronger effect = lower value 0.971 | locus YDL192W, strain arf1, stronger effect = lower value 1.04 | locus YDR001C, strain nth1, stronger effect = lower value 0.991 | locus YDR069C, strain doa4, stronger effect = lower value 1.03 | locus YDR101C, strain arx1, stronger effect = lower value 1.01 | locus YDR137W, strain rgp1, stronger effect = lower value 0.955 | locus YDR159W, strain sac3, stronger effect = lower value 1.03 | locus YDR162C, strain NBP2, stronger effect = lower value 1.05 | locus YDR195W, strain ref2 1.07 | locus YDR297W, strain sur2, stronger effect = lower value 0.994 | locus YDR318W, strain mcm21, stronger effect = lower value 1.04 | locus YDR334W, strain swr1, stronger effect = lower value 1.01 | locus YDR335W, strain msn5, stronger effect = lower value 1 | locus YDR388W, stronger effect = lower value 1 | locus YDR392W, strain spt3, stronger effect = lower value 0.793 | locus YDR502C, strain sam2, stronger effect = lower value 1.03 | locus YEL003W, strain gim4, stronger effect = lower value 0.996 | locus YEL037C, strain rad23, stronger effect = lower value 1 | locus YEL061C, strain CIN8 (second series), stronger effect = lower value 0.992 | locus YER015W, strain faa2, stronger effect = lower value 1.01 | locus YER016W, strain bim1, stronger effect = lower value 1.01 | locus YER110C, stronger effect = lower value 1.03 | locus YER111C, strain swi4, stronger effect = lower value 0.993 | locus YER155C, strain BEM2 (second series), stronger effect = lower value 0.949 | locus YER155C, strain BEM2, stronger effect = lower value 1.01 | locus YER167W, strain BCK2, stronger effect = lower value 1.01 | locus YFR010W, strain ubp6, stronger effect = lower value 1.02 | locus YGL078C, strain dbp3, stronger effect = lower value 1.02 | locus YGL086W, strain mad1, stronger effect = lower value 1.01 | locus YGL167C, strain pmr1, stronger effect = lower value 0.991 | locus YGL173C, strain kem1, stronger effect = lower value 0.998 | locus YGL227W, strain vid30, stronger effect = lower value 1 | locus YGL240W, strain doc1, stronger effect = lower value 0.981 | locus YGL248W, strain PDE1, stronger effect = lower value 1.08 | locus YGL253W, strain hxk2, stronger effect = lower value 1.01 | [1] 1.06 | locus YGR135W, strain pre9, stronger effect = lower value 1.04 | locus YGR252W, strain gcn5, stronger effect = lower value 1.15 | locus YHR013C, strain ard1, stronger effect = lower value 0.927 | locus YHR027C, strain rpn1, stronger effect = lower value 1 | locus YHR030C, strain SLT2, stronger effect = lower value 1.01 | locus YHR079C, strain IRE1 (second series), stronger effect = lower value 1.03 | locus YHR094C, strain hxt1, stronger effect = lower value 0.998 | locus YHR129C, strain ARP1, stronger effect = lower value 1.03 | locus YHR142W, strain chs7, stronger effect = lower value 0.971 | locus YHR200W, strain rpn10, stronger effect = lower value 1.01 | locus YIL066C, strain RNR3, stronger effect = lower value 1.03 | locus YIL073C, strain SPO22, stronger effect = lower value 1.23 | locus YIL125W, strain kgd1, stronger effect = lower value 1.01 | locus YIR030C, strain dcg1, stronger effect = lower value 1.02 | locus YJL092W, strain hpr5, stronger effect = lower value 1 | locus YJL095W, strain BCK1 (second series), stronger effect = lower value 1.02 | locus YJL095W, strain BCK1, stronger effect = lower value 1.07 | locus YJL115W, strain asf1, stronger effect = lower value 1.02 | locus YJL129C, strain trk1, stronger effect = lower value 0.989 | locus YJL134W, strain LCB3, stronger effect = lower value 1.01 | locus YJL154C, strain vps35, stronger effect = lower value 1.01 | locus YJL164C, strain tpk1, stronger effect = lower value 0.992 | locus YJL166W, strain qcr8, stronger effect = lower value 0.98 | locus YJL168C, strain set2, stronger effect = lower value 1.04 | locus YJL187C, strain SWE1 (second series), stronger effect = lower value 1.04 | locus YJL187C, strain SWE1, stronger effect = lower value 0.991 | locus YJR043C, strain POL32, stronger effect = lower value 1.05 | [2] 1.02 | locus YKL009W, strain mrt4, stronger effect = lower value 1.03 | locus YKL068W, stronger effect = lower value 1.01 | locus YKL085W, strain MDH1 (second series), stronger effect = lower value 0.99 | locus YKL085W, strain MDH1, stronger effect = lower value 0.99 | locus YKL160W, strain elf1, stronger effect = lower value 0.986 | locus YKR001C, strain vps1, stronger effect = lower value 1.07 | locus YKR026C, strain gcn3, stronger effect = lower value 1 | locus YKR091W, strain srl3, stronger effect = lower value 0.995 | locus YLL001W, strain dnm1, stronger effect = lower value 0.993 | locus YLL026W, stronger effect = lower value 1 | locus YLL041C, strain sdh2, stronger effect = lower value 0.999 | locus YLR027C, strain aat2, stronger effect = lower value 1.01 | locus YLR039C, strain RIC1, stronger effect = lower value 1.22 | locus YLR058C, strain SHM2, stronger effect = lower value 1.04 | locus YLR102C, strain apc9, stronger effect = lower value 1.01 | locus YLR221C, strain rsa3, stronger effect = lower value 0.988 | locus YLR258W, strain gsy2, stronger effect = lower value 0.987 | locus YLR262C, strain YPT6 (second series), stronger effect = lower value 0.932 | locus YLR268W, strain sec22, stronger effect = lower value 1.05 | locus YLR320W, strain mms22, stronger effect = lower value 0.942 | locus YLR330W, strain CHS5, stronger effect = lower value 1.03 | locus YLR342W, strain FKS1 (second series), stronger effect = lower value 1.05 | locus YLR342W, strain FKS1, stronger effect = lower value 0.996 | locus YLR357W, strain rsc2, stronger effect = lower value 1.02 | locus YLR370C, strain arc18, stronger effect = lower value 1 | locus YLR371W, strain rom2, stronger effect = lower value 1.02 | locus YLR384C, strain iki3, stronger effect = lower value 1.03 | locus YLR418C, strain cdc73, stronger effect = lower value 1.15 | locus YML016C, strain PPZ1, stronger effect = lower value 1.01 | locus YML032C, strain rad52, stronger effect = lower value 1.03 | locus YML120C, strain ndi1, stronger effect = lower value 0.994 | locus YML124C, strain tub3, stronger effect = lower value 1.02 | locus YMR058W, strain fet3, stronger effect = lower value 0.999 | locus YMR078C, strain ctf18, stronger effect = lower value 1.02 | locus YMR125W, strain sto1, stronger effect = lower value 1 | locus YMR129W, stronger effect = lower value 0.993 | locus YMR205C, strain PFK2, stronger effect = lower value 0.928 | locus YMR223W, strain ubp8, stronger effect = lower value 1.03 | locus YMR231W, strain pep5, stronger effect = lower value 1.01 | [3] 1.25 | locus YNL067W, strain RPL9B, stronger effect = lower value 1.01 | locus YNL071W, strain lat1, stronger effect = lower value 0.966 | [4] 1.06 | locus YNL209W, strain ssb2, stronger effect = lower value 1.01 | locus YNL233W, strain BNI4, stronger effect = lower value 1.08 | locus YNL248C, strain rpa49, stronger effect = lower value 1 | locus YNL250W, strain rad50, stronger effect = lower value 1.02 | locus YNL271C, strain bni1, stronger effect = lower value 1.01 | locus YNL298W, strain CLA4, stronger effect = lower value 1.03 | locus YNL307C, strain MCK1, stronger effect = lower value 1.02 | locus YNL322C, strain KRE1 (second series), stronger effect = lower value 0.999 | locus YNR049C, strain mso1, stronger effect = lower value 1 | locus YNR052C, strain pop2, stronger effect = lower value 1.03 | locus YOL006C, strain TOP1, stronger effect = lower value 1.32 | locus YOL012C, strain htz1 1.02 | locus YOL147C, strain pex11, stronger effect = lower value 1.02 | locus YOR001W, strain rrp6, stronger effect = lower value 0.979 | locus YOR061W, strain CKA2, stronger effect = lower value 1.02 | locus YOR069W, strain VPS5, stronger effect = lower value 1.02 | locus YOR070C, strain gyp1, stronger effect = lower value 1 | locus YOR080W, strain dia2, stronger effect = lower value 1.01 | locus YOR083W, strain WHI5, stronger effect = lower value 0.994 | locus YOR106W, strain vam3, stronger effect = lower value 0.995 | locus YOR136W, strain idh2, stronger effect = lower value 1.02 | locus YOR144C, strain elg1, stronger effect = lower value 1.02 | locus YOR184W, strain ser1, stronger effect = lower value 1.05 | locus YOR265W, strain rbl2, stronger effect = lower value 0.994 | locus YOR270C, strain vph1, stronger effect = lower value 0.843 | locus YOR290C, strain snf2, stronger effect = lower value 0.952 | locus YOR316C, strain cot1, stronger effect = lower value 1.01 | locus YPL051W, strain arl3, stronger effect = lower value 0.992 | locus YPL078C, strain atp4, stronger effect = lower value 0.987 | locus YPL106C, strain sse1, stronger effect = lower value 0.987 | locus YPL240C, strain hsp82, stronger effect = lower value 1 | locus YPR119W, strain clb2, stronger effect = lower value 1.02 | locus YPR141C, strain kar3, stronger effect = lower value 0.999 | locus YPR163C, strain tif3, stronger effect = lower value 1.02 | locus YPR167C, strain met16, stronger effect = lower value 1.03 | strain wtn01, stronger effect = lower value 1.03
